# Screens: PubChem, National Center for Advancing Translational Sciences (NCATS)
# AmpC no deterg – AmpC beta-lactamase inhibition without detergent; AmpC nitrocefin hydrolysis, absorbance 480 nm, 0.0001% Triton; P00811; hit rate 0.52% among 330,000; Potency, µM (doses to about 57.1 µM), inactives show at the highest dose activity change, negative = inhibition, hits mostly inhibitors;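 further: plate controls were no compound for no effect and no enzyme for full effect; nearly all actives have a fitted effect of over 20% in size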
#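 AmpC (5.3 nM in the dispensed reagent) in 20 mM phosphate pH 7.0 with 0.01% (detergent screen) or 0.0001% Triton X-100 was preincubated with compounds for 15 min at room temperature. Nitrocefin was then added from an 800 uM solution, and hydrolysis was followed at 480 nm.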
# AMA1-RON2 inh – disrupts binding of P. falciparum AMA1 to RON2; Potency, µM (highest dose often 58.2 µM), without a hit: top-dose activity change, negative = inhibition, usual class: inhibitors; hit rate 0.2% among 360,000; AlphaScreen AMA1-biotinylated RON2 peptide binding;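 further: 0% = vehicle wells and -100% = peptide control; nearly all actives have a fitted effect of over 45% in size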
#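 AMA1 (3D7) with his tag at 25 nM final met compounds first, then biotinylated RON2 peptide at 25 nM; detection used donor plus acceptor beads, 10 µg/mL apiece, read by AlphaScreen after 30 min at room temperature.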
# Giardia FBPA inh-1 – Giardia lamblia aldolase inhibition. purified Giardia FBPA. Potency, µM (highest dose often 59.6 µM), inactives show at the top dose activity, negative = inhibition, actives largely listed as inhibitors. hit rate 0.71% among 290,000; further: nearly all actives have a fitted effect of over 55% in size
#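 Giardia FBPA (40 nM reagent) was preincubated 10 min at RT with compound (up to 57.5 uM final), then substrate plus GAPDH/TPI/NAD/arsenate coupling system with diaphorase/resazurin was added; resorufin fluorescence (525/598 nm) was read after 20 min.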
# LmPK inh – blocks Leishmania mexicana pyruvate kinase activity; purified LmPK, Kinase-Glo ATP luminescence, 1 h; Potency, µM (series often up to 57.5 µM), without a hit: at the top dose activity change, negative = inhibition, hits mostly inhibitors; hit rate 0.37% among 290,000; AID 1721
#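 In 50 mM imidazole pH 7.2 with 7 mM MgCl2, LmPK (0.1 nM) turned over PEP (0.5 mM) and ADP (0.1 mM) for 1 h at room temperature. Luciferase read-out of ATP.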
# AmpC detergent – inhibitors of E. coli AmpC beta-lactamase with detergent | AmpC hydrolysis of nitrocefin, absorbance 480 nm, 0.01% Triton | Potency, µM (top dose mostly 114 µM), for inactives: at the highest dose activity change, negative = inhibition, most hits filed as inhibitors | hit rate 0.041% among 370,000;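 further: 0% = no-compound wells and -100% = no-enzyme wells; nearly all actives have a fitted effect of over 25% in size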
#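 20 mM phosphate pH 7.0 + 0.01% (detergent screen) or 0.0001% Triton X-100; 5.3 nM AmpC reagent; cpd preinc 15 min RT; nitrocefin (800 uM stock) to start; A480 q20 s × 4 min; Activity was normalised to no-enzyme and no-compound control wells.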
# Giardia growth – blocks growth of Giardia lamblia trophozoites. AID 2785. shares compounds with Giardia FBPA inh-1. Potency, µM (series often up to 57.5 µM), inactives show top-dose activity change, negative = inhibition, most hits filed as inhibitors. Giardia lamblia trophozoite growth inhibition. hit rate 5% among 1,500;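 further: trophozoites exposed to compound for 48 h at 37 °C; nearly all actives have a fitted effect of over 70% in size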
# Mammal cell tox – mammalian cytotoxicity of Giardia aldolase inhibitor hits; shares compounds with Giardia FBPA inh-1; mammalian cell viability counter-screen, qHTS; Potency, µM (doses to about 57.5 µM), for inactives: top-dose viability change, negative = toxicity, actives largely listed as inhibitors; hit rate 4% among 1,500; AID 2786;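 further: Chinese hamster ovary cells used as mammalian cytotoxicity surrogate; viability measured as cellular ATP by luminescence; compound exposure lasted 48 h before reading; nearly all actives have a fitted effect of over 60% in size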
# Giardia FBPA inh-2 – confirmation of Giardia fructose-bisphosphate aldolase inhibitors | shares compounds with Giardia FBPA inh-1 | purified Giardia aldolase enzyme activity, qHTS | Potency, µM (titrated, usually from 57.5 µM), inactives show at the highest dose activity change, negative = inhibition, most hits filed as inhibitors | hit rate 5% among 1,500 | AID 2787; further: nearly all actives have a fitted effect of over 45% in size
# Rabbit aldolase – selectivity test for Giardia aldolase inhibitors: rabbit aldolase. Potency, µM (highest dose often 57.5 µM), for inactives: at the highest dose activity, negative = inhibition, most hits filed as inhibitors. Rabbit muscle FBPA enzyme inhibition, selectivity counter-screen. AID 2794. shares compounds with Giardia FBPA inh-1. hit rate 4% among 1,500; further: nearly all actives have a fitted effect of over 60% in size
# Target sequence (P00883 whole entry, looked up): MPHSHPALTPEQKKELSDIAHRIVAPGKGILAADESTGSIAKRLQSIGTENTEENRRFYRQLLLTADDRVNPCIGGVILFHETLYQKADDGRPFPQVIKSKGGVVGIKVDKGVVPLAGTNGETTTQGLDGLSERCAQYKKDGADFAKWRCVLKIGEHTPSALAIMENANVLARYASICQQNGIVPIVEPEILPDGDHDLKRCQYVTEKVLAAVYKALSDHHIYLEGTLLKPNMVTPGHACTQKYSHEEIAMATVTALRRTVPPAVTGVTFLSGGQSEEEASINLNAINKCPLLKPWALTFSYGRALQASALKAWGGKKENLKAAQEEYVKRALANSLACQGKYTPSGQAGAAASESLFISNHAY
# GAPDH coupling – counter-screen for Giardia aldolase inhibitors: GAPDH coupling enzyme | shares compounds with Giardia FBPA inh-1 | GAPDH coupling enzyme counterscreen, biochemical, qHTS | Potency, µM (doses to about 57.5 µM), for the others: at the top dose activity change, negative = inhibition, usual class: inhibitors | hit rate 6% among 1,500; further: nearly all actives have a fitted effect of over 55% in size
# The depositor's hits bear a star; ? = inconclusive; nt = no result given; [ ] = another dose, or the depositor's remark. Only some compounds are listed: those with a hit (about 1.3% of all), similar ones and a draw of the others. The call rests on the fitted dose curve; in most records, active means well fitted curve in the direction sought with a large enough effect; inconclusive means small, poorly fitted or top-dose-only effect, or another doubt; inactive means no such curve, though single readings can be large; an effect the other way counts as inactive or inconclusive. Unless noted, on the % scale 0 is the no-effect control and ±100 the full control effect; potency means the concentration at half of the fitted maximal effect.
SMILES,AmpC no deterg,AMA1-RON2 inh,Giardia FBPA inh-1,LmPK inh,AmpC detergent,Giardia growth,Mammal cell tox,Giardia FBPA inh-2,Rabbit aldolase,GAPDH coupling
Cc1ccc(NC(=S)N(CCN(C)C)Cc2cccs2)c(C)c1,-11.0%,-0.6%,14.1µM*,-8.0%,5.0%,-5.4%[10.4 µM],-2.5%,-5.8%,4.1%,4.3%
CCOC(=O)Cc1csc(NS(=O)(=O)c2ccc(NC(C)=O)cc2)n1,-17.3%,10.4%,14.1µM*,-2.8%,-19.2%,-0.3%,15.7%,8.4%,15.2%,16.9%
C=CCn1c(-c2csc(-c3ccccc3)n2)n[nH]c1=S,nt,-2.2%,-3.2%,0.0%,5.2%,nt,nt,nt,nt,nt
Cc1ccc(NC(=O)CSc2nc3nc(C)c(Br)cc3[nH]2)cc1F,-53.7%,14.4%,17.8µM*,11.9%,-7.3%,?,6.0%,5.6%,6.0%,17.2%
O=C(O)c1ccc(/C=C/c2ccc3cccc(O)c3n2)cc1,-35.4%,84.8%,17.7µM*,-20.7%,-5.8%,26.9%,-8.5%,3.98µM*,?,?
Clc1ccc(-c2noc(CN3CCN(c4ccccc4)CC3)n2)cc1,-15.7%,-2.1%,2.4%,1.2%,?,nt,nt,nt,nt,nt
CC(/C=N/n1c(-c2ccc(Cl)cc2)n[nH]c1=S)=C\c1ccco1,-28.5%,43.7%,-3.0%,3.1%,-8.6%,nt,nt,nt,nt,nt
Cc1ccc(-c2nnc(Nc3ccc(Br)cc3)c3ccccc23)cc1S(=O)(=O)N1CCN(C)CC1,nt,nt,nt,nt,-3.1%,nt,nt,nt,nt,nt
C/C(=C\c1ccccc1)C(=O)N1CCN(Cc2ccc3c(c2)OCO3)CC1,88.7%,-4.5%,5.4%,-1.8%,4.0%,nt,nt,nt,nt,nt
O=C1/C(=C/c2ccco2)SC(=S)N1CC1CCCO1 (configuration not stated),-31.9%,?,?,5.7%,10.4%,nt,nt,nt,nt,nt
O=C(Nc1ccc2c(c1)OCO2)c1ccc2c(c1)OCO2,-15.9%,-6.1%,-0.7%,?,-6.6%,nt,nt,nt,nt,nt
CN(Cc1ccccc1)C(=S)NC(=O)c1cccs1,-27.5%,57.1%,12.6µM*,-0.1%,-17.1%,?,-20.4%,2.5%,8.4%,12.6%
Cc1cccc(NC(=O)c2ccc(Cl)c(S(=O)(=O)N3CCCCC3)c2)n1,-12.9%,-2.2%,nt,nt,0.0%,nt,nt,nt,nt,nt
Cc1csc2ncc(C(=O)Nc3cccc(C(F)(F)F)c3)c(=O)n12,-14.2%,9.2%,0.7%,-2.7%,-6.6%,nt,nt,nt,nt,nt
O/N=C/c1ccc2cccc(O)c2n1,-5.3%,107.6%,7.06µM*,1.9%,-4.9%,9.4%[10.4 µM],-10.3%,2µM*,-28.7%,-28.3%
